Bioassay records: PubChem BioAssay, several laboratories
SIRT5 inh: inhibitors of human sirtuin-5 desuccinylase | Q9NXA8 | Purified SirT5, succinyl-peptide AMC, trypsin-coupled fluorescence | inhibition, % at 15 µM | 330,000 tested, 1.1% active | AID 652115; in the data active means inhibition above about 15%
Target sequence (Q9NXA8 whole entry, looked up): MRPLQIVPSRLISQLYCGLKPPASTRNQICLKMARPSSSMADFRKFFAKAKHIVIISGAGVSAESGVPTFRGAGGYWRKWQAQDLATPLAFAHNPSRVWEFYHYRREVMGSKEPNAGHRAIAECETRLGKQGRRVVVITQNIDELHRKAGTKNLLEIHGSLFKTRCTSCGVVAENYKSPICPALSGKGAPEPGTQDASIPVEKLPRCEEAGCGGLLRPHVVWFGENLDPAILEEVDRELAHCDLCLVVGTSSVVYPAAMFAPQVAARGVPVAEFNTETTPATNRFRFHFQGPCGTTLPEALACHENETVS
Casp6 inh: inhibitors of human caspase-6 | P55212 | purified caspase-6, Z-VEID-R110 cleavage fluorescence | inhibition, % at 12.5 µM | 350,000 tested, 0.53% active;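 active means mean inhibition across replicates at least about 35%, with every replicate also reaching that limit, limit read from the data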
Target sequence (P55212 24-179 limits assumed): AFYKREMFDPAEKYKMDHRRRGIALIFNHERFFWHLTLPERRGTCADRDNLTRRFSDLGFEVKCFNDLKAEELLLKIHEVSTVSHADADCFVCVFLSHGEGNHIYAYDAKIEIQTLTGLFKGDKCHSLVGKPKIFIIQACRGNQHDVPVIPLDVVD
Target sequence (P55212 194-293 limits assumed): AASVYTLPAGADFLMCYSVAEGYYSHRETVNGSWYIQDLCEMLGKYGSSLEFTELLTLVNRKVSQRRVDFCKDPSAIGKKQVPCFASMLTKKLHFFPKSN
SUMO HTRF inh: blocks human SUMOylation mediated by UBC9; HTRF SUMOylation assay, SAE1/SAE2 + UBC9, in vitro; inhibition, % at 35 µM; P63279; 290,000 tested, 0.36% active; AID 2006; in the data active means inhibition above about 50%, passing the limit was not always enough
NSD2 inh: inhibitors of human histone methyltransferase NSD2; O96028; inhibition, % at 12.5 µM; 310,000 tested, 0.54% active; NSD2 peptide methylation, AlphaScreen, 120 min; in the data active means inhibition above about 50%
A number is an active result; – = inactive; · = not tested or not shown. Shown are actives, neighbours in structure and some others; about 1.6% of the full set was active somewhere.

SMILES	SIRT5 inh	Casp6 inh	SUMO HTRF inh	NSD2 inh
COc1ccc2c3c([nH]c2c1)[C@H](CO)N(C(=O)Nc1ccc(F)cc1)CC31CN(C(=O)Cc2ccncc2)C1	·	–	·	·
CCN(CC)CCNC(=O)CCN1N=C(c2ccccc2)CCC1=O	26	·	–	–
O=C1c2ccc3c4c(ccc(c24)C(=O)N1c1ccc2ccccc2c1)CC3	·	·	–	–
O=[N+]([O-])c1cccc(-c2nc3ccc([N+](=O)[O-])cc3[nH]2)c1	–	–	–	–
O=C([C@H]1[C@H](CO)[C@H]2Cn3c(cccc3=O)[C@H]2N1Cc1cc(F)ccc1F)N1CCOCC1	–	37	·	·
COCCn1nnnc1C(c1cc2cc(C)ccc2[nH]c1=O)N1CCCCCC1 (configuration not stated)	·	·	–	·
COC(=O)[C@]12CCCCC=C1N(CCC1=CCCCC1)C(=O)[C@H](CC(=O)NCCc1ccccc1OC)C2	16	–	·	·
CC1(C(=O)NS(=O)(=O)c2ccccc2Cl)CCN1C(=O)Cc1cccc2ccccc12 (configuration not stated)	30	–	·	–
CC(=O)NN1C(=O)/C(=C\c2ccc(Br)o2)SC1=S	–	51	–	–
O=C(CC1CC1)N1CC2(C1)[C@@H](c1ccccc1)[C@H](CO)N2C(=O)c1cnccn1	–	–	·	·
Cc1ccc(S(=O)(=O)Nc2ccc3c(c2)C(=O)N([C@@H](C)CO)C[C@H](C)[C@@H](CN(C)S(=O)(=O)c2ccccc2)OCCCC[C@@H](C)O3)cc1	19.3	–	·	·
O=C(O)c1ccccc1-c1c2cc(I)c(=O)c(I)c-2oc2c(I)c(O)c(I)cc12	29	–	·	·
Cc1noc(C)c1NC(=O)Nc1ccc2c(c1)C(=O)N([C@@H](C)CO)C[C@H](C)[C@@H](CN(C)CC1CC1)OCCCC[C@H](C)O2	–	–	·	·
CCOC(=O)N1CCN(C(=O)c2cccn3c(=O)c4cc(Br)ccc4nc23)CC1	–	–	51.2	–
C[C@@H]1CCCCO[C@H](CN(C)S(=O)(=O)c2ccc(Cl)cc2)[C@@H](C)CN([C@H](C)CO)C(=O)c2cc(NC(=O)Nc3ccc(F)cc3)ccc2O1	16	–	·	·
Nc1nnc(CC(=O)N/N=C/c2cccc([N+](=O)[O-])c2)s1	·	·	–	–
Cc1ccc(CN2CCN(Cc3cnn(-c4ccc(Cl)cc4)c3)CC2CCO)o1 (configuration not stated)	25.6	–	–	·
O=C(CCNS(=O)(=O)c1ccc(Br)s1)NC1CCCC1	20	–	–	·
CCS(=O)(=O)Nc1cccc(C2=NN(C(C)=O)C(c3cccs3)C2)c1 (configuration not stated)	–	–	–	–
C=CCN1C(=O)[C@@]2(O[C@@H](CCn3cc([C@H](O)c4ccccc4)nn3)[C@H]([Si](C)(C)c3ccc(OC)cc3)[C@H]2C)c2cc(N3C(=O)c4cccc5cccc3c45)ccc21	–	–	·	·
C[C@@H]1C=CCCO[C@]12C(=O)N(Cc1ccccc1C(F)(F)F)c1ccccc12	18	–	·	·
CC(=O)Nc1c(O)nc(SCC(=O)Nc2nnc(SCc3ccccc3)s2)[nH]c1=O	–	79.8	–	·
Cc1ccc(S(=O)(=O)NCC[C@@H]2CC[C@@H](NS(=O)(=O)c3ccccc3Cl)[C@@H](CO)O2)cc1	–	–	·	·
O=c1cc(Br)c(O)c(Br)cc1Br	–	91	·	–
CC(C)[C@H](NC(=O)c1ccccc1)C(=O)OCC(=O)/C=C1/N(C)c2ccccc2C1(C)C	–	–	–	–
SMILES	SIRT5 inh	Casp6 inh	SUMO HTRF inh	NSD2 inh
CC(C)CC1C(=O)N(Cc2cn(CC3CCCCC3)nn2)CCS(=O)(=O)N1Cc1ccc(-c2ccc(Cl)c(Cl)c2)cc1 (configuration not stated)	19	–	·	·
COc1cccc(-c2ccc([C@@H]3[C@@H](CO)N4C(=O)CN(C(=O)NC(C)C)C[C@@H]34)cc2)c1	–	–	·	·
COc1cc(/C=C2\SC(=S)N(C(C(=O)O)c3ccccc3)C2=O)cc(OC)c1OC (configuration not stated)	16	–	–	–
CC(C)C#Cc1ccc2c(c1)O[C@H](CN(C)S(=O)(=O)c1cn(C)cn1)[C@H](C)CN([C@@H](C)CO)S2(=O)=O	–	–	·	·
Cc1cc(C)cc(NC(=O)C2CC(=O)n3ncnc3N2)c1 (configuration not stated)	–	–	–	–
C[C@@H]1CN([C@@H](C)CO)S(=O)(=O)c2ccc(C#Cc3ccccc3F)cc2O[C@@H]1CN(C)C(=O)c1ccc2c(c1)OCO2	26	–	·	·
C[C@@H]1CCCCO[C@@H](CN(C)S(=O)(=O)c2cccs2)[C@H](C)CN([C@H](C)CO)C(=O)c2cc(NC(=O)Nc3ccc(F)cc3)ccc2O1	17	–	·	·
O=C(C[C@@H]1CC[C@H](NC(=O)Nc2cc(F)ccc2F)[C@@H](CO)O1)NCc1ccc2c(c1)OCO2	–	–	·	·
CCc1ccc([C@@H]2CC=C(C(=O)O)[C@H](c3ccccc3)N2S(=O)(=O)c2ccc(C)cc2)cc1	–	–	·	·
Nc1c(C(=O)NCc2ccco2)c2nc3ccccc3nc2n1CCc1ccccc1	–	–	99.3	–
CCOC(=O)N1CCN(C(=O)/C(=C/c2cccs2)NC(=O)c2cccs2)CC1	17	–	–	–
CCOc1ncccc1C(=O)OC(C)C(=O)Nc1ccc(N2CCOCC2)cc1 (configuration not stated)	–	35.1	·	–
CC1=C(/C=C/C(C)=C/C=C/C(C)=C/CO)C(C)(C)CCC1	26	–	·	·
O=C(NCC[C@H]1CC[C@H](NC(=O)C2CC2)[C@H](CO)O1)c1cc(Cl)cc(Cl)c1	–	–	·	·
CCCC[C@@H](O)C1=C(COC)C[C@H]2C(=O)N(Cc3ccccc3)C(=O)[C@H]2[C@H]1CO	–	–	·	·
NC[C@H](O)c1ccc(O)c(O)c1	–	79	·	·
CN1CCN(C(=O)[C@@H]2[C@@H](CO)[C@@H]3Cn4c(cccc4=O)[C@@H]3N2Cc2ccccc2F)CC1	–	–	·	·
COc1ccc(CC2=C(O)c3ccccc3C(=O)C2=O)cc1	–	–	–	–
C[C@H]1CN([C@@H](C)CO)C(=O)Cc2cc(NC(=O)Nc3ccc(F)cc3)ccc2O[C@@H]1CN(C)S(C)(=O)=O	18	–	·	·
Cc1cc(NCCO)c2cc(O)ccc2n1	·	·	57	–
CO[C@H]1CN(C)C(=O)c2cc(NC(=O)NC(C)C)ccc2OC[C@H](C)N(S(C)(=O)=O)C[C@H]1C	–	–	·	·
COCC#Cc1ccc([C@@H]2[C@@H](CO)N3CCCCN(Cc4cccnc4)C[C@@H]23)cc1	–	–	·	·
CC1CN(C(=O)Nc2ccc(Br)cc2Cl)CC(C)O1 (configuration not stated)	67	–	–	–
CC1CCCN(C(=O)Nc2ccc(Br)cc2Cl)C1 (configuration not stated)	–	–	–	–
Cc1cc(N2C(=O)C(O)=C(C(=O)c3cc4ccccc4o3)C2c2ccc(Br)cc2)no1 (configuration not stated)	25	48	·	–
SMILES	SIRT5 inh	Casp6 inh	SUMO HTRF inh	NSD2 inh
C[C@@H]1CN([C@H](C)CO)C(=O)c2cc(Br)cnc2O[C@H]1CN(C)Cc1cccnc1	–	–	·	·
Cc1ccc(NC(=O)CSCc2ccco2)cc1	–	–	–	–
Cc1cccc(-c2ccc([C@@H]3[C@@H](CO)N4CCCCN(S(=O)(=O)c5ccccc5F)C[C@H]34)cc2)c1	21	–	·	·
Cc1noc(C)c1S(=O)(=O)N(C)C[C@@H]1Oc2ccc(NS(=O)(=O)c3ccccc3)cc2C(=O)N([C@H](C)CO)C[C@@H]1C	–	–	·	·
Cc1ccc(/C=C2\SC(=S)N(C3CCS(=O)(=O)C3)C2=O)cc1 (configuration not stated)	–	–	–	–
COc1ccc(-c2ccc(C#N)c(SCC(=O)Nc3sc4c(c3C#N)CCC4)n2)cc1OC	·	·	52	·
